Sampled rows, rich in hits. Any-hit rate of the full collection: about 3%.
SENP8 block-1 – blocks the human protease SENP8; Q96LD8; purified SENP8, Z-RLRGG-aminoluciferin cleavage, luminescence; inhibition, % at 10 µM; 330,000 tested, 1.2% active; AID 2540; in the data active = inhibition above about 50%
Target sequence (Q96LD8 whole entry, looked up): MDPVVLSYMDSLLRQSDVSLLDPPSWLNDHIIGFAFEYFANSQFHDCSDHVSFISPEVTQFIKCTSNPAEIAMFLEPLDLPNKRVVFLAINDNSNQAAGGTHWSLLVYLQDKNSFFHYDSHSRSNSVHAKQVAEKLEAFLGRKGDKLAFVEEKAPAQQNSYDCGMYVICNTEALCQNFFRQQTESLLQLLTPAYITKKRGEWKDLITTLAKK
SENP6 block – blocks the human protease SENP6; Q9GZR1; Recombinant SENP6 catalytic domain, aminoluciferin luminescence; inhibition, % at 10 µM; 330,000 tested, 1.8% active; AID 2599;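 active = inhibition above about 50% at the single tested dose, limit read from the data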
Target sequence (Q9GZR1 628-1112 limits assumed): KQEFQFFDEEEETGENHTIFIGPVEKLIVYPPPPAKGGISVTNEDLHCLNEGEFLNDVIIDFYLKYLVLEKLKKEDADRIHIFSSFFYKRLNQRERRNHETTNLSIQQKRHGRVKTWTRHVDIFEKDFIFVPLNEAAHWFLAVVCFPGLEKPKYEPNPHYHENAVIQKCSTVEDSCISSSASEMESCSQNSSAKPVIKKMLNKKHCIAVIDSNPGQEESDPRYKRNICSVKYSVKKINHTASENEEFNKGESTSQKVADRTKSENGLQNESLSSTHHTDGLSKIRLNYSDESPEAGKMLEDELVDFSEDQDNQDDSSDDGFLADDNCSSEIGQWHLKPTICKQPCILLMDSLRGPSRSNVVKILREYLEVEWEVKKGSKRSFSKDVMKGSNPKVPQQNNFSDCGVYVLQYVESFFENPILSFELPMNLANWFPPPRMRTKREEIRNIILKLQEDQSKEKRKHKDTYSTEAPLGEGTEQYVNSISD
SENP7 block – blocks the human protease SENP7 | Q9BQF6 | recombinant SENP7, Z-RLRGG-aminoluciferin luminescence, 40 min | inhibition, % at 5 µM | 330,000 tested, 1.5% active;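 active = inhibition above about 50% at the single test dose, limit read from the data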
PPC-1+TRAIL kill – PPC-1 cancer cell killing with TRAIL present; 220,000 tested, 0.41% active; cell killing (% activity), % at 4 µM or 5 µM; PPC-1 cells + TRAIL, ATPLite viability luminescence;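 active = cell killing above 50% in the first pass at 4 µM, then a duplicate retest at 5 µM averaging 50% or more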
SENP8 block-2 – blocks human SENP8 cleavage of Nedd8 substrate; Q96LD8; inhibition, % at 20 µM; 360,000 tested, 0.64% active; recombinant SENP8, Nedd8 substrate fluorescence; AID 602440; in the data active = inhibition mostly above about 40%, no sharp cut-off; inactive = mostly below about 27%
TRAIL sens C8 – sensitizes caspase-8 expressing cells to TRAIL. NB7+C8 cells + TRAIL, ATPlite viability luminescence. inhibition (viability loss, TRAIL sensitization), % at 10 µM. 360,000 tested, 1% active. AID 624354;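 active = compounds causing at least 50% loss of cell viability in the single-dose screen, relative to plate controls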
SENP8 confirm – human SENP8 inhibition, confirmed. 6,200 tested, 40% active. inhibition, % at 12.5 µM. AID 488912. Recombinant SENP8, Z-RLRGG-aminoluciferin luminescence, 60 min. shares compounds with SENP7 block;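 active = mean inhibition across replicates above about 50%, limit read from the data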
SENP6 confirm – human SENP6 inhibition, confirmed | shares compounds with SENP7 block | recombinant SENP6, Z-RLRGG-aminoluciferin luminescence | inhibition, % at 12.5 µM | 6,200 tested, 58% active | AID 488915
SENP7 conf – human SENP7 inhibition, confirmed; shares compounds with SENP7 block; recombinant SENP7, Z-RLRGG-aminoluciferin luminescence, 40 min; inhibition, % at 12.5 µM; 6,200 tested, 69% active; AID 488917
Casp3 SENP sel – caspase-3 inhibition (SENP selectivity assay). AID 488918. purified caspase-3, Z-DEVD-aminoluciferin luminescence, 60 min. inhibition, % at 12.5 µM. 6,200 tested, 60% active. shares compounds with SENP7 block;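 active = mean inhibition above about 50%, limit read from the data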
Luc interf – interferes with luciferase luminescence in SENP counter-screen; AID 488919; Pre-incubated SENP8/Z-RLRGG-aminoluciferin, luciferase luminescence interference; inhibition, % at 12.5 µM; 6,200 tested, 39% active; shares compounds with SENP7 block;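 active = mean inhibition above about 50% when retested at one dose, limit read from the data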
Of the large screens only hits and unclear results are named; the others gave an inactive call (follow-up assays come after a bar, where shown).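 Rule for the calls, unless noted: active = mean inhibition above about 50% in the one-dose retest (limit read from the data); inactive = the rest.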

O=C(c1ccc(F)cc1)c1cc2ccc(O)cc2oc1=O	SENP8 block-1 97, SENP6 block 97, SENP7 block 99 (no result: PPC-1+TRAIL kill) | SENP8 confirm 99 | SENP6 confirm 100 | SENP7 conf 103 | Casp3 SENP sel 98 | Luc interf 98
CC(NC(=O)c1ccccc1F)c1nnc(SCC(=O)NC2CCCC2)n1C (centres undefined)	none (no result: PPC-1+TRAIL kill)
O=C(c1ccccc1)c1nnc(-c2ccncc2)o1	SENP6 block 58, SENP7 block 57 | SENP8 confirm 68 | SENP6 confirm 64 | SENP7 conf 86 | Casp3 SENP sel 88 | Luc interf 57
O=C(NCc1cccc(C(F)(F)F)c1)C1CC(c2ccccc2C(F)(F)F)=NO1 (centres undefined)	none
CC(=O)c1cccc(OC(=O)C2=CC=CN3CCS(=O)(=O)N=C23)c1	none (no result: PPC-1+TRAIL kill)
c1ccc2sc(-c3ccncc3)nc2c1	SENP6 block 68, SENP7 block 67 | SENP8 confirm inactive | SENP6 confirm 55 | SENP7 conf 83 | Casp3 SENP sel 80 | Luc interf inactive
O=c1cc(Cl)[nH]c(=O)n1CCNc1ncc(C(F)(F)F)cc1Cl	SENP6 block 58 | SENP8 confirm 52 | SENP6 confirm inactive | SENP7 conf 77 | Casp3 SENP sel 73 | Luc interf inactive
Cc1ccc(S(=O)(=O)n2ccc3c(OCCOCCSCC(NC(=O)OC(C)(C)C)C(=O)O)cccc32)cc1 (centres undefined)	none (no result: PPC-1+TRAIL kill)
CCOC(=O)c1cc2ccc3ccccc3c2s1	SENP6 block 57.9 | SENP8 confirm inactive | SENP6 confirm inactive | SENP7 conf 53.7 | Casp3 SENP sel inactive | Luc interf inactive
COc1ccc(C(=O)Nc2ccccc2C(=O)N2CCOCC2)cc1	none (no result: PPC-1+TRAIL kill)
Cc1ccc(Cl)cc1NC(=O)C1CC1c1ccccc1 (centres undefined)	none (no result: PPC-1+TRAIL kill)
CCOC(=O)c1csc(NC(=O)CSc2nnnn2-c2ccc(OC)c(OC)c2)n1	none
CCC(=O)N(c1ccc(F)cc1)C1C=CS(=O)(=O)C1 (centres undefined)	SENP7 block 95 | SENP8 confirm inactive | SENP6 confirm inactive | SENP7 conf inactive | Casp3 SENP sel inactive | Luc interf inactive
Cc1nc(NC(=O)c2ccc3c(c2)OCO3)ccc1Br	SENP8 block-1 74.2, SENP6 block 81.2, SENP7 block 77.4 | SENP8 confirm inactive | SENP6 confirm 72.4 | SENP7 conf 89.2 | Casp3 SENP sel 72.8 | Luc interf inactive
O=[N+]([O-])c1cccnc1NCCc1ccccc1	SENP8 block-1 81, SENP6 block 95, SENP7 block 88 | SENP8 confirm inactive | SENP6 confirm 69 | SENP7 conf 88 | Casp3 SENP sel 72 | Luc interf inactive
COc1cc(/C=C2\CC/C(=C\c3cc(OC)c(OC)c(OC)c3)C2=O)cc(OC)c1OC	none
N#Cc1ccccc1S(=O)(=O)N1CCN(C(=O)[C@H](Cc2ccccc2)NC(=O)c2ccco2)CC1	none (no result: PPC-1+TRAIL kill)
O=C1CCc2cccc(O)c2N1	none (no result: SENP8 block-1, SENP6 block, SENP7 block, PPC-1+TRAIL kill)
O=C(/C=C/Nc1ccc(F)cc1F)c1cccs1	SENP8 block-1 97, SENP6 block 96, SENP7 block 99, PPC-1+TRAIL kill 63, TRAIL sens C8 93 | SENP8 confirm inactive | SENP6 confirm 100 | SENP7 conf 104 | Casp3 SENP sel 98 | Luc interf inactive
Cc1ccnc(NC(=O)/C=C/c2cccs2)c1	SENP8 block-1 57, SENP6 block 86, SENP7 block 67, PPC-1+TRAIL kill 68, TRAIL sens C8 79 | SENP8 confirm 71 | SENP6 confirm 71 | SENP7 conf 91 | Casp3 SENP sel 83 | Luc interf inactive
CCCCn1c(N)c(N(CCOC)C(=O)CSc2n[nH]c(-c3ccc(C)cc3)n2)c(=O)[nH]c1=O	none (no result: PPC-1+TRAIL kill)
Cc1nc2ccc([N+](=O)[O-])cc2[nH]1	none
Oc1ccc(C=Nc2cccc3ncccc23)c(O)c1	SENP6 block 91 | SENP8 confirm inactive | SENP6 confirm inactive | SENP7 conf inactive | Casp3 SENP sel inactive | Luc interf inactive
O=C(Nc1c(S(=O)(=O)c2ccc(Cl)cc2)csc1Br)c1ccccc1Cl	none
CCCn1c(O)c(N=Nc2ccc3ccccc3n2)c2ccccc21	SENP8 block-1 85, SENP6 block 95, SENP7 block 93 | SENP8 confirm inactive | SENP6 confirm 57 | SENP7 conf 61 | Casp3 SENP sel 70 | Luc interf inactive
Nc1cccc(-c2nc3ccc(C(=O)c4ccccc4)cc3[nH]2)c1	SENP8 block-1 71, SENP6 block 85, SENP7 block 81, TRAIL sens C8 63 (no result: PPC-1+TRAIL kill) | SENP8 confirm 80 | SENP6 confirm 76 | SENP7 conf 93 | Casp3 SENP sel 63 | Luc interf 83
c1ccc2[nH]c(-c3ccc4c(c3)OCO4)nc2c1	SENP8 block-1 93, SENP6 block 96, SENP7 block 97, TRAIL sens C8 72 (no result: PPC-1+TRAIL kill) | SENP8 confirm 96 | SENP6 confirm 97 | SENP7 conf 102 | Casp3 SENP sel 97 | Luc interf 96
O=[N+]([O-])c1cc(Cl)c2cccnc2c1O	none
NC(=O)c1cccc(-c2noc(-c3ccccc3F)n2)c1	SENP8 block-1 56, SENP6 block 74, SENP7 block 57 (no result: PPC-1+TRAIL kill) | SENP8 confirm inactive | SENP6 confirm 52 | SENP7 conf 81 | Casp3 SENP sel 66 | Luc interf inactive
N/C(=N\OCc1ccccc1)c1nonc1N	SENP8 block-1 55.3, SENP6 block 61.1, SENP7 block 68.5 | SENP8 confirm 61.8 | SENP6 confirm 60.7 | SENP7 conf 89.0 | Casp3 SENP sel 83.4 | Luc interf 71.6
CC(=O)CSc1ccc(-c2nc3ccccc3[nH]2)cn1	SENP6 block 78, SENP7 block 73, TRAIL sens C8 75 (no result: PPC-1+TRAIL kill) | SENP8 confirm 70 | SENP6 confirm 67 | SENP7 conf 88 | Casp3 SENP sel 86 | Luc interf 72
O=C(/C=C/Nc1ccc(F)cc1F)c1ccc(Br)cc1	SENP7 block 67 (no result: PPC-1+TRAIL kill) | SENP8 confirm inactive | SENP6 confirm inactive | SENP7 conf inactive | Casp3 SENP sel inactive | Luc interf inactive
CC1(C(=O)NCC(F)(F)F)CCN1C(=O)Cc1ccc(-c2ccccc2)cc1 (centres undefined)	none (no result: SENP8 block-1, SENP6 block, SENP7 block, PPC-1+TRAIL kill)
COc1cccc(C2=CC(=O)CC(C)(C)C2)n1	none (no result: PPC-1+TRAIL kill)
COc1cccc(C(=O)O/N=C(\N)c2ccc([N+](=O)[O-])cc2)c1	none
